For experiment [1], the target named is Fibroblast growth factor receptor 4 (Homo sapiens) (UniProt P22455). As to conditions: at 1 µM.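 Note: reported figure is the averaged percent inhibition of FGFR4, from the GSK PKIS kinase screening panel.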
In experiment [2] the target is Tyrosine-protein kinase Fgr (Homo sapiens) (UniProt P09769). As to conditions: at 0.1 µM.
For experiment [3] the target is unchanged. The conditions noted are these: at 1 µM.
The target of experiment [4] is Vascular endothelial growth factor receptor 1 (Homo sapiens) (UniProt P17948). The conditions noted are these: at 0.1 µM.
Chain of Vascular endothelial growth factor receptor 1 (Homo sapiens) (P17948 whole entry): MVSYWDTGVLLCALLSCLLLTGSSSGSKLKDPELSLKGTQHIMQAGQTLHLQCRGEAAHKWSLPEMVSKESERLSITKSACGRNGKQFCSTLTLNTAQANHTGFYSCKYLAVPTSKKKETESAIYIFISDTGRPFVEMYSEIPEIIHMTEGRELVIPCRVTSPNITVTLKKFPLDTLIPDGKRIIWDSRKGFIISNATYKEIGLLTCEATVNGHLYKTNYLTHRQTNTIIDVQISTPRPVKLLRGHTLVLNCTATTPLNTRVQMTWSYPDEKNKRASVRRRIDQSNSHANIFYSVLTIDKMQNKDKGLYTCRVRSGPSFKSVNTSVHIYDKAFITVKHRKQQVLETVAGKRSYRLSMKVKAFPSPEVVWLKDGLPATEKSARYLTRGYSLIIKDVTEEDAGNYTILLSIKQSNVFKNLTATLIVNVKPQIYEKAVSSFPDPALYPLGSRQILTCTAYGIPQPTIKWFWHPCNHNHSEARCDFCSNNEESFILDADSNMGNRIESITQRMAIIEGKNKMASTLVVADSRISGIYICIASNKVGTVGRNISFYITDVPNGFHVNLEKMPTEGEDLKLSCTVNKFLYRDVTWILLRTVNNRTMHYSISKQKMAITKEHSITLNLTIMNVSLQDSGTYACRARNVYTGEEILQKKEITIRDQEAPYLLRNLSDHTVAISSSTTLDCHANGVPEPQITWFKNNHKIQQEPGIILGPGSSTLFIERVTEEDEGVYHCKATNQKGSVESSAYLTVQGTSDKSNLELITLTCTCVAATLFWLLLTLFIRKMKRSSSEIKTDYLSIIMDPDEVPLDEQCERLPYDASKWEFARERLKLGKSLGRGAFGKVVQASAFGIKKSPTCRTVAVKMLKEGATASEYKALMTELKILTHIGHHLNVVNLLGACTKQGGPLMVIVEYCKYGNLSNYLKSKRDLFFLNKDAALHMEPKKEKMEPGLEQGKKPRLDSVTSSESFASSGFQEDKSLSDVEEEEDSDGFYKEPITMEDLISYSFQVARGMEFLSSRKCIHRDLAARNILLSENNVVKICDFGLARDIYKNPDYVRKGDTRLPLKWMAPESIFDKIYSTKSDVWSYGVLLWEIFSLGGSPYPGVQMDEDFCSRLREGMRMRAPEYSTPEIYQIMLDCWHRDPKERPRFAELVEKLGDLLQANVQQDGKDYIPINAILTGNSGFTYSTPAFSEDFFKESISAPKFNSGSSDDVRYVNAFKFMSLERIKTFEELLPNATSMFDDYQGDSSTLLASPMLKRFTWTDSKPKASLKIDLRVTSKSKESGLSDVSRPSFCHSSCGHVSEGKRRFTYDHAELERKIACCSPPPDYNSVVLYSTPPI
The target is the same in experiment [5]. As to conditions: at 1 µM.
For experiment [6], the target named is Receptor-type tyrosine-protein kinase FLT3 (Homo sapiens) (UniProt P36888). As to conditions: at 0.1 µM.
For experiment [7] the target is unchanged. As to conditions: at 1 µM.
The test system of experiment [8] is T1, Receptor-type tyrosine-protein kinase FLT3 (Homo sapiens), P36888 [D835Y].
T1 sequence (whole entry): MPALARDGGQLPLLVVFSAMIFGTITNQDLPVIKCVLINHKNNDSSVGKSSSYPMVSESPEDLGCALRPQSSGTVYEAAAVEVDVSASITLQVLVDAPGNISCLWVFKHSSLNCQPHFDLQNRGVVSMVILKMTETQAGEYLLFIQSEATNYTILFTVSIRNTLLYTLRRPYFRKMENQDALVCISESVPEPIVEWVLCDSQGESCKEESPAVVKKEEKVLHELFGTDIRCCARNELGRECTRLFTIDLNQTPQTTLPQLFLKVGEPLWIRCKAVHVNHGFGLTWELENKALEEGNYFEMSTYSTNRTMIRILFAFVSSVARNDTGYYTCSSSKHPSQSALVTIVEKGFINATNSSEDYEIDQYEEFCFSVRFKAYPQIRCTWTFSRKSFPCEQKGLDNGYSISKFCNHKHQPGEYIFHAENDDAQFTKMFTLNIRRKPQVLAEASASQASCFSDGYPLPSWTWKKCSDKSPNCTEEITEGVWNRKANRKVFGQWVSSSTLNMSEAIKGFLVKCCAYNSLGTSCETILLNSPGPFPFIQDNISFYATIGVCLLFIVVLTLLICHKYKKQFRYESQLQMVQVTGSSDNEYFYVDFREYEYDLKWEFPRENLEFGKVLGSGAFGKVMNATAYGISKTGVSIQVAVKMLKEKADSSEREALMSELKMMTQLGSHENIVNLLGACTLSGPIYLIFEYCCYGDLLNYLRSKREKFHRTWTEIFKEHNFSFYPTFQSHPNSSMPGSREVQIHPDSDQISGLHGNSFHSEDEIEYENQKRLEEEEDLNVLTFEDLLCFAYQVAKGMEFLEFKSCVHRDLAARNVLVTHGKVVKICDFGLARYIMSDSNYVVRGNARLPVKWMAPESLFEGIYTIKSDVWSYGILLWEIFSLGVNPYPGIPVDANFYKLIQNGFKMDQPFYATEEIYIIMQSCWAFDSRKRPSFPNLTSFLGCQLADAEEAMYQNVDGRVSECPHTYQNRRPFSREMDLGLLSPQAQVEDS
The conditions noted are these: at 0.1 µM.

Experiment [9] addresses Non-receptor tyrosine-protein kinase TYK2 (Homo sapiens) (UniProt P29597). As to conditions: at 1 µM.
Experiment [10] concerns the target T2, Tyrosine-protein kinase receptor TYRO3 (Homo sapiens) (UniProt Q06418).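 Note: reported percentages are averaged inhibition values of TYRO3 kinase activity.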
T2 sequence (whole entry): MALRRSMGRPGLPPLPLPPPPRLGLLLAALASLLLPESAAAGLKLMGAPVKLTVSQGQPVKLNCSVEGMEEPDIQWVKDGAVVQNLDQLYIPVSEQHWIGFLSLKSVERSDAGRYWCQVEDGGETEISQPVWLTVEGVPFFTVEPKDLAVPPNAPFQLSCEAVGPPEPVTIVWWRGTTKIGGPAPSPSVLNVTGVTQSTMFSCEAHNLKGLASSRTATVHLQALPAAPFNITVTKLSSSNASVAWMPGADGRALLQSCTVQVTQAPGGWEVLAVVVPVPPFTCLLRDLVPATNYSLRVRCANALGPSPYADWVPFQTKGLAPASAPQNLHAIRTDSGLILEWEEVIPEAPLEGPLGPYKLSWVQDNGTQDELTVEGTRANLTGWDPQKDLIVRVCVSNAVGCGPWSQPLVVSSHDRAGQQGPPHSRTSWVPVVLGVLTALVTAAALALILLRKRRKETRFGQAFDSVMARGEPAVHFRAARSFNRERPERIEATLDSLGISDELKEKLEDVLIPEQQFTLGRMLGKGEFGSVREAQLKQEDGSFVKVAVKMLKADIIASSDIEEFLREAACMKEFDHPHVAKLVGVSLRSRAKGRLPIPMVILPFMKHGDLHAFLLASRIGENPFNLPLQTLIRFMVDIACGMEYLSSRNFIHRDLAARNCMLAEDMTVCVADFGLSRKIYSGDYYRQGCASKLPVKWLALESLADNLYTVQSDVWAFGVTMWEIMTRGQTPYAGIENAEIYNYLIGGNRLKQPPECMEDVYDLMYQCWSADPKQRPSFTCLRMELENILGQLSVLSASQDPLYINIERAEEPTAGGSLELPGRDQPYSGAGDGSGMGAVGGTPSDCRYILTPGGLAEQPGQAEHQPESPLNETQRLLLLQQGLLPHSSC
As to conditions: at 0.1 µM.

Chain of Fibroblast growth factor receptor 4 (Homo sapiens) (P22455 22-802 limits assumed): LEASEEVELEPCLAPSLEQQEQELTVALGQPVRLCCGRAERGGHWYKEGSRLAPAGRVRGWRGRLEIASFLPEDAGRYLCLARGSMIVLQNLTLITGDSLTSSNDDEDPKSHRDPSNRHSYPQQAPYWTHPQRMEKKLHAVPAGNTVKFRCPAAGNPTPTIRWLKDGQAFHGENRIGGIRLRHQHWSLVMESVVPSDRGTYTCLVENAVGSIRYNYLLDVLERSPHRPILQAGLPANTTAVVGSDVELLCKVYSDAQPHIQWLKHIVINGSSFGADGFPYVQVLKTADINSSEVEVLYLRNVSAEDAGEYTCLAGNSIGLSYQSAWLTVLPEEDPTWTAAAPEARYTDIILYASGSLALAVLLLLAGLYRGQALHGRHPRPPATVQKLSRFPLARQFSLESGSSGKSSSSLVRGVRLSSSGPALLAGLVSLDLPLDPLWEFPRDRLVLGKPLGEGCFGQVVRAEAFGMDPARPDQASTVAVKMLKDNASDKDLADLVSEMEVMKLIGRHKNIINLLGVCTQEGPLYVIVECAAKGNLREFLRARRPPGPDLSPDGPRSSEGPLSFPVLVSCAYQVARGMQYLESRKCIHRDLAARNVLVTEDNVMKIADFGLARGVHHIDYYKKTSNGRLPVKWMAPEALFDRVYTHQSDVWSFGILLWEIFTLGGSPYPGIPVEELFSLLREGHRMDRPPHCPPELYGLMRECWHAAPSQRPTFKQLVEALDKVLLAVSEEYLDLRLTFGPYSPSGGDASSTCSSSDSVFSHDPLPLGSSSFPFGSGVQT
Chain of Non-receptor tyrosine-protein kinase TYK2 (Homo sapiens) (P29597 whole entry): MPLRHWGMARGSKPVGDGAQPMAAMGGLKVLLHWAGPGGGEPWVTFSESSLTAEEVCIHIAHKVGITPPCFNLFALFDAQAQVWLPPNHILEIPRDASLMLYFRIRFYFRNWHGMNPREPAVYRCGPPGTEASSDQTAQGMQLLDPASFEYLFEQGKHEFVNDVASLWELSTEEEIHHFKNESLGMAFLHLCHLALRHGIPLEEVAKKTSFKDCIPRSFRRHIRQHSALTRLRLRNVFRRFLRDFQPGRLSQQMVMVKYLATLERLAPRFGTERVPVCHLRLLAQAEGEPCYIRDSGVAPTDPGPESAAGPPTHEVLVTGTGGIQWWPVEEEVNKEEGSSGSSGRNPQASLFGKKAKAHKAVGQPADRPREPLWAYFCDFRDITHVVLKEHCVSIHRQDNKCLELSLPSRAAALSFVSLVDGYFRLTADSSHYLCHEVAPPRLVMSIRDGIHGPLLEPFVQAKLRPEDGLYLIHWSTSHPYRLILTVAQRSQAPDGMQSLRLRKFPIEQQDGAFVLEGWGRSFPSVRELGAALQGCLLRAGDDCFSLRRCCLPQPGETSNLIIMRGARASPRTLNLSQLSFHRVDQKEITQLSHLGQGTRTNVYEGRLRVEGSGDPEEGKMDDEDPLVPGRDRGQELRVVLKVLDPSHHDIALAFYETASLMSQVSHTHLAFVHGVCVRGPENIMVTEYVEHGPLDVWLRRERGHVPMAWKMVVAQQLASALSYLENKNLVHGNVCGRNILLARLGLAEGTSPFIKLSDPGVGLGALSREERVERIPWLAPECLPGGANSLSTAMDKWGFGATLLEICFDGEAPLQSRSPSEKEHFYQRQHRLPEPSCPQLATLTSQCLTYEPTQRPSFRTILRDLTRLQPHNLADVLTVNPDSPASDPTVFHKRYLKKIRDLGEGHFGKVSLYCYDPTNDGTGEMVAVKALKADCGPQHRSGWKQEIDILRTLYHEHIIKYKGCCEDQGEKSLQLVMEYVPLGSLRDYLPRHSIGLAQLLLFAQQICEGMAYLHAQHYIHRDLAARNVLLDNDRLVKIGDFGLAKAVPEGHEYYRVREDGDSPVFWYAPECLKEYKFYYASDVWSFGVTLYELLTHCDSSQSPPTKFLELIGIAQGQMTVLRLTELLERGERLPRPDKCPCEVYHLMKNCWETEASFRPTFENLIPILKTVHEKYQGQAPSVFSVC
Chain of Tyrosine-protein kinase Fgr (Homo sapiens) (P09769 2-529 limits assumed): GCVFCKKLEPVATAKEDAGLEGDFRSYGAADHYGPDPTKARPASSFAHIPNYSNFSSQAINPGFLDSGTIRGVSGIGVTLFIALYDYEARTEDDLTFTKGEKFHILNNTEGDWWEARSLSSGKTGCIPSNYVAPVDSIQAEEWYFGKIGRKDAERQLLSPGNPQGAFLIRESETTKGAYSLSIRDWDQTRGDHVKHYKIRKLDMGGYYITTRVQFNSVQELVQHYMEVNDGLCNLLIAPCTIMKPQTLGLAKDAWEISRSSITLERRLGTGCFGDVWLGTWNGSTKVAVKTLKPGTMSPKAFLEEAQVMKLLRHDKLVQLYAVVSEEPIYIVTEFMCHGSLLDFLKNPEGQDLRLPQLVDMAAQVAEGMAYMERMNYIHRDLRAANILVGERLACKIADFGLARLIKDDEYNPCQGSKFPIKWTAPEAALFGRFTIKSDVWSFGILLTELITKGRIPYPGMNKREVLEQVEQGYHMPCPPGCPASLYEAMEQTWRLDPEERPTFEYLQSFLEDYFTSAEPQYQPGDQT

As for `COc1cccc(-n2ncc3c(N/N=C/c4ccc(F)cc4)ncnc32)c1`, the inhibition in [1] is 2.78%; in experiment [2] it was 11.4%; in [3], 29.7%; in [4], 2.07%; in experiment [5] it was 3.41%; in [6] it was 3.58%. In addition, the inhibition in [7] is 7.87%; in experiment [8], 0.24%; in experiment [9] it was -1.74%; in experiment [10] it was 5%.

As to `CCCN(CCS(C)(=O)=O)Cc1ccc(-c2ccc3ncnc(Nc4ccc(OCc5cccc(F)c5)c(Cl)c4)c3c2)o1`, the inhibition is 3.7% in experiment [1]; 3.69% in [2]; 7.51% in [3]; -1% in experiment [4]; 1.07% in experiment [5]; 0.88% in [6]. The inhibition in [7] was 1.93%; in [8] it was 1.48%; in experiment [9], -0.78%; in experiment [10], 2.08%.

Turning to `Clc1ccc(-c2nn3ncccc3c2-c2ccnc(Nc3ccccc3)n2)cc1`, the inhibition in experiment [1] amounted to 1.94%; in experiment [2] it was 25.1%; in experiment [3], 70.2%; in experiment [4] it was 4.39%; in experiment [5], 14.6%; in experiment [6], 0.8%. Further, the inhibition in experiment [7] is 4.19%; in [8], -2.63%; in experiment [9] it was -0.64%; in experiment [10], 1.14%.

On to `Cc1ccc2c(-c3ccnc(Nc4ccccc4)n3)c(-c3ccc(F)cc3)nn2n1`, for which the inhibition was 1.8% in [1]; 40.7% in experiment [2]; 78.4% in experiment [3]; 2.49% in experiment [4]; 22.1% in [5]; 2.15% in experiment [6]. Further, the inhibition was 4.21% in experiment [7], 3.24% in [8], -1.64% in [9] and 3.56% in [10].

As to `COc1ccc(-c2cc3c(N)ncnc3o2)cc1`, the inhibition was -1.73% in experiment [1]; 1.49% in experiment [2]; 7.14% in experiment [3]; -0.2% in experiment [4]; 0.12% in experiment [5]; -0.73% in experiment [6]. The inhibition in experiment [7] is -0.84%; in [8], -4.44%; in experiment [9] it was 3.74%; in [10], -0.51%.

`COc1ccc(-c2nn3ncccc3c2-c2ccnc(Nc3ccc4c(c3)OCCO4)n2)cc1`: the inhibition is 1.91% in experiment [1]; 47.9% in experiment [2]; 79.8% in [3]; 4.09% in [4]; 26.8% in experiment [5]; -1.66% in experiment [6]. Moreover, the inhibition was -0.57% in experiment [7], -7.3% in experiment [8], -1.85% in experiment [9] and -0.58% in [10].

For `NS(=O)(=O)c1ccc(Nc2ncc(-c3ccccc3)o2)cc1`, the inhibition in [1] is 1.97%; in experiment [2], 2.45%; in experiment [3], 10.1%; in experiment [4], 4.95%; in experiment [5], 13.1%; in [6], 35.3%. Besides, the inhibition in [7] is 78.8%; in experiment [8], 8.41%; in experiment [9], 2.33%; in experiment [10], 3.59%.

For `COc1ccc2c(-c3ccnc(Nc4cccc(OC(F)(F)F)c4)n3)cnn2n1`, the inhibition was determined as 0.68% in experiment [1]; 5.29% in experiment [2]; 7.16% in experiment [3]; 1.57% in experiment [4]; 7.39% in [5]; 3.4% in experiment [6]. In addition, the inhibition is 14.3% in experiment [7], 3.59% in experiment [8], -2.09% in experiment [9] and 4.51% in experiment [10].

For the compound `Fc1ccc(-c2cc(-c3c[nH]nc3-c3ccccn3)ccn2)cc1`, the inhibition in experiment [1] was -0.52%; in [2] it was 5.85%; in experiment [3], 3.11%; in experiment [4], 1.1%; in [5], 1.96%; in [6], 2.44%. Besides, the inhibition was 2.5% in [7], -6.21% in [8], -4.52% in experiment [9] and 3.67% in [10].

Turning to `CN1CCC(n2cnc(-c3ccc(F)cc3)c2-c2ccnc(Nc3ccccc3)n2)CC1`, the inhibition in experiment [1] is 1.8%; in experiment [2], 11.5%; in [3], 33.7%; in experiment [4], 0.12%; in [5], 3.33%; in [6] it was 0.8%. Moreover, the inhibition was 1.93% in experiment [7], -1.9% in experiment [8], 0.82% in experiment [9] and 2.41% in experiment [10].

Regarding `CCn1c(-c2nonc2N)nc2c(C#CC(C)(C)O)nc(OC[C@H](N)c3ccccc3)cc21`, the inhibition in [1] stood at 2.04%; in experiment [2] it was 0.69%; in [3], 5.54%; in [4] it was 6.07%; in experiment [5], 30.4%; in experiment [6] it was 2.64%. Moreover, the inhibition is 2.43% in experiment [7], -0.59% in experiment [8], -3.88% in experiment [9] and 0.23% in [10].

As to `O=C(O[C@H]1CN[C@H](C#Cc2cc3ncnc(Nc4ccc(Cc5ccccc5)cc4)c3s2)C1)N1CCOCC1`, the inhibition in experiment [1] was 0.95%; in experiment [2], 5.25%; in [3], 20.8%; in experiment [4], -0.12%; in [5], 2.35%; in experiment [6] it was -1.61%. Further, the inhibition in experiment [7] was 0.34%; in experiment [8], 5.18%; in experiment [9], -3.27%; in experiment [10], 0.99%.

For `COc1ccc2[nH]c3c4[nH]c5ccc(OC)cc5c4c4c(c3c2c1)C(=O)NC4=O`, the inhibition in [1] is 3.95%; in [2], 10.8%; in experiment [3], 28%; in [4] it was 2.46%; in experiment [5] it was 19.2%; in experiment [6], 28.6%. In addition, the inhibition is 79.1% in experiment [7], 65% in [8], -0.6% in experiment [9] and 17.1% in experiment [10].

As for `CCn1c(-c2nonc2N)nc2ccccc21`, the inhibition in experiment [1] was -0.03%; in [2] it was 2.86%; in experiment [3], 4.31%; in experiment [4], 2.69%; in [5], 0.59%; in experiment [6], 0.25%. In addition, the inhibition in [7] is 0.31%; in experiment [8], 3.23%; in [9] it was -0.21%; in experiment [10] it was 1.05%.

As to `Nc1nc(-c2ccc(F)cc2)c(-c2ccc3ncccc3n2)s1`, the inhibition is 3.47% in experiment [1]; 6.43% in experiment [2]; 14.1% in [3]; -0.09% in experiment [4]; 6.56% in [5]; 3.5% in experiment [6]. The inhibition in [7] is 3.75%; in experiment [8], 1.18%; in [9], -1.99%; in [10], 3.01%.

Regarding `CS(=O)(=O)CCNCc1coc(-c2ccc3ncnc(Nc4ccc(OCc5ccccc5)cc4)c3c2)c1`, the inhibition in experiment [1] was found to be 1.09%; in [2], 3.94%; in [3], 14.9%; in [4], 3.16%; in [5], 2.3%; in experiment [6], 3.27%. Moreover, the inhibition in experiment [7] is 9.61%; in experiment [8], -1.74%; in experiment [9], 0.61%; in experiment [10], 2.35%.

As to `Cc1cccc2c1NC(=O)/C2=N\Nc1ccc(S(N)(=O)=O)cc1`, the inhibition is 1.63% in [1]; 0.52% in experiment [2]; 4.37% in experiment [3]; -0.48% in experiment [4]; -0.65% in experiment [5]; 2.88% in experiment [6]. Moreover, the inhibition in experiment [7] was 8.43%; in experiment [8], 3.4%; in experiment [9], -0.5%; in [10], 3.05%.

For `CC(C)(CO)CNC(=O)c1ccc2c(c1)/C(=N/Nc1ccc(S(N)(=O)=O)cc1)C(=O)N2`, the inhibition is -0.62% in [1]; 3.82% in experiment [2]; 22.2% in experiment [3]; -1.72% in experiment [4]; 11.1% in experiment [5]; 0.08% in [6]. In addition, the inhibition in experiment [7] was 6.23%; in [8], 1.72%; in experiment [9], 4.08%; in experiment [10] it was -0.65%.

For `COc1cc(N2CCN(C(C)C)CC2)ccc1Nc1nc(Nc2ccc(F)cc2C(N)=O)c2cc[nH]c2n1`, the inhibition was 7.42% in experiment [1]; 0.9% in experiment [2]; 5.03% in experiment [3]; -0.84% in experiment [4]; 0.61% in experiment [5]; 2.47% in experiment [6]. The inhibition in experiment [7] was 8.56%; in experiment [8], 2.42%; in experiment [9], -2.61%; in experiment [10], 0.64%.

The values are drawn from ChEMBL document CHEMBL1961873, “Compounds: GSK PKIS; Assays: Nanosyn kinase panel” (2012).
